Bioassay records from PubChem.
Giardia FBPA inh: Giardia lamblia aldolase inhibition; AID 2451; purified Giardia FBPA; Potency, µM (doses to about 59.6 µM), for the others: top-dose activity, negative = inhibition, actives largely listed as inhibitors; 290,000 compounds, 0.71% hits; A8B2U2; note: potency is the fitted concentration of half-maximal effect; % is set by controls: 0 for no effect and ±100 for the full control effect; nearly all actives have a fitted effect of over 55% in size
Target sequence (A8B2U2 whole entry, looked up): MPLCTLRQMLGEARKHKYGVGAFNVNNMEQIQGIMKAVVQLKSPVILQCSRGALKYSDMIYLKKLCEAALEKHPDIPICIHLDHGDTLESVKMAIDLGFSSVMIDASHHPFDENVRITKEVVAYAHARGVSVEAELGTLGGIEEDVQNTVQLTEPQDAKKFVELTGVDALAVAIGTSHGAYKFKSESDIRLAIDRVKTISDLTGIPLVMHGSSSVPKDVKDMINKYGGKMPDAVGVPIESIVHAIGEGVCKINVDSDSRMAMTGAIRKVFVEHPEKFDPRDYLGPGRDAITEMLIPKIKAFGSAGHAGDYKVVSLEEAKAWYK
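Giardia FBPA (40 nM reagent) was preincubated 10 min at RT with compound (up to 57.5 uM final), then substrate plus GAPDH/TPI/NAD/arsenate coupling system with diaphorase/resazurin was added; resorufin fluorescence (525/598 nm) was read after 20 min.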
Tb PYK inh: inhibitors of Trypanosoma brucei pyruvate kinase. Potency, µM (doses to about 76.8 µM), inactives show at the top dose activity, negative = inhibition, actives largely listed as inhibitors. TbPYK enzyme, Kinase-Glo Plus ATP luminescence, 45 min. 410,000 compounds, 0.12% hits. Q57TT1. AID 624173; note: potency is the fitted concentration of half-maximal effect; % is set by controls: 0 for no effect and ±100 for the full control effect; nearly all actives have a fitted effect of over 50% in size
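Glycolytic pyruvate kinase of T. brucei was incubated with substrate, test compound and 130 uM ADP for 45 minutes at room temperature. Luminescent Kinase-Glo Plus signal was measured after 10 minutes.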
CHX counter: affects cycloheximide protein synthesis inhibition readout, counter-screen; AID 2314; 300,000 compounds, 12% hits; max response, %; cell reporter, cycloheximide protein synthesis inhibition counterscreen; in the data active = max response mostly above about 13%, no sharp cut-off; inactive = mostly below about 14%; note: read at 38.3 µM for the half of the compounds with a filed dose; 0% is about no effect
Shiga inhibitor: Shiga toxin inhibition | Vero cells, Shiga toxin protein synthesis inhibition reporter | 290,000 compounds, 9.2% hits | inhibition, % at 38.7 µM; in the data active = inhibition mostly above about 28%, no sharp cut-off; inactive = mostly below about 43%; note: 0% is about no effect
Sm TGR block: blocks Schistosoma mansoni thioredoxin glutathione reductase; AID 485364; Potency, µM (titrated, usually from 114 µM), without a hit: at the top dose activity change, negative = inhibition, actives largely listed as inhibitors; 360,000 compounds, 3% hits; Q962Y6; purified TGR, DTNB reduction, TNB absorbance 405 nm; note: potency is the fitted concentration of half-maximal effect; % is set by controls: 0 for no effect and ±100 for the full control effect; nearly all actives have a fitted effect of over 60% in size
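Kinetic colorimetric format: TGR-catalysed, NADPH-driven DTNB reduction monitored via TNB absorbance. Enzyme dispensed at 20 nM; compound exposure 15 min at room temperature before reaction start.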
LmPK inhibitor: LmPK (Leishmania mexicana) enzyme inhibition | purified LmPK, Kinase-Glo ATP luminescence, 1 h | Potency, µM (highest dose often 57.5 µM), for inactives: top-dose activity change, negative = inhibition, usual class: inhibitors | AID 1721 | 290,000 compounds, 0.37% hits | Q27686; note: potency is the fitted concentration of half-maximal effect; % is set by controls: 0 for no effect and ±100 for the full control effect
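0.1 nM LmPK, 0.5 mM PEP, 0.1 mM ADP; 50 mM imidazole pH 7.2, 7 mM MgCl2, 50 mM KCl; 1 h RT. Kinase-Glo luminescence readout, normalized to no-enzyme (full inhibition) and uninhibited wells.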
Active calls of the source: *; ? = inconclusive; · = not tested or not shown; + = active, no number; [ ] = remark or other dose. This excerpt belongs to a sample that is enriched for hits. Unless noted, calls come from the whole dose curve; as a rule, active = well fitted curve in the direction sought with a large enough effect; inconclusive = small, poorly fitted or top-dose-only effect, or another doubt; inactive = no such curve, though single readings can be large; an effect the other way counts as inactive or inconclusive.

SMILES	Giardia FBPA inh	Tb PYK inh	CHX counter	Shiga inhibitor	Sm TGR block	LmPK inhibitor
O=c1c2sc3ccccc3c2n(Cc2ccc(Cl)cc2)c(=O)n1Cc1ccco1	·	0%	·	·	-8%	·
Cc1ccccc1OCCn1c(=O)sc2ccccc21	1%	4%	12	24	0%	4%
COc1ccc(C(C(=O)NC(C)(C)C)N(C(=O)CCC(=O)Nc2cc(C)on2)c2cccc(C)c2C)cc1 (stereo not given)	2%	2%	-4	-5	0%	2%
O=C(/C=C/c1ccco1)NC(=S)Nc1cccc(C(=O)O)c1	?	-22%	23*	45*	4.5µM*	10%
CCOC(=O)N/N=C\c1ccccc1OC/C=C/c1ccccc1	0%	9%	34*	55*	3%	0%
COc1ccc(C(=O)Nc2ccccc2C(=O)Nc2cccc(C)n2)cc1	4%	-9%	9.8*	28*	0%	1%
O=[N+]([O-])c1ccccc1OCCNCc1ccccc1	-24%	-1%	16*	·	-13%	-4%
CC1CC(C)CN(c2oc(-c3ccccc3F)nc2C#N)C1 (stereo not given)	7%	4%	-1	-7	7%	-6%
O=S(=O)(NCc1csc(-c2cccs2)n1)c1ccccc1	-6%	1%	6.7*	41	-4%	-4%
COC(=O)c1ccc(NC(=O)c2ccc3nc(C)sc3c2)cc1	-3%	2%	77*	·	?	3%
CCc1ccccc1NC(=O)CCC(=O)c1cccs1	·	-4%	-2	-25	-1%	-9%
COC(=O)[C@@]1(Cc2ccc(OC)cc2)[C@H]2c3cc(C(=O)N(C)C)n(Cc4ccc(Cl)c(C(F)(F)F)c4)c3C[C@H]2CN1C(=O)c1ccccc1	-13%	·	·	·	·	·
O=[N+]([O-])c1ccc2oc(/C=C/c3ccc(O)cc3)nc2c1	·	-5%	·	·	·	·
CN(C)/C=C(/C(=O)c1ccccc1Cl)S(=O)(=O)c1ccccc1	·	-1%	·	·	·	·
O=C(Nc1ccc(Cl)c([N+](=O)[O-])c1)c1ccc2c(c1)OCCO2	-9%	-1%	33*	62*	8%	9%
CC(C)CC(=O)Nc1ccc(-c2nc3ccccc3c(=O)[nH]2)cc1	0%	-2%	32*	73*	7%	-4%
COc1cccc(/C=C2\N=C3CCCCCN3C2=O)c1	-2%	1%	52*	106*	4%	-8%
O=S(=O)(Nc1cccc(-c2ccc(N3CCCCC3)nn2)c1)c1cccs1	·	2%	·	·	8%	·
CCOc1cc(/C=C2\CN(C)C/C(=C\c3ccc(O)c(OCC)c3)C2=O)ccc1O	?	-10%	27*	7	13µM*	-7%
COc1ccc(/C=C(\NC(=O)c2ccc(C)cc2)C(=O)N2CCCCC2)cc1	-2%	-1%	-2	-6	?	4%
Fc1cccc(Cl)c1CNc1ccc(N2CCCC2)cc1	?	?	29*	22	?	-15%
COC(=O)c1ccc(C2N=C(c3cccs3)CC(c3ccccc3O)N2)cc1 (stereo not given)	-10%	1%	38*	100*	?	0%
COC(=O)C1CCCCN1C(=O)CCc1nnc(CCc2c[nH]c3ccccc23)o1 (stereo not given)	-3%	-1%	-2	40	0%	0%
COc1cccc(/C=C/C(=O)Nc2ccccc2N2CCOCC2)c1	-10%	-3%	29*	44	3%	-1%
CC(=O)c1ccc(S(=O)(=O)N2Cc3ccccc3CC2C(=O)O)cc1 (stereo not given)	-17%	-3%	0	16	11µM*	6%
SMILES	Giardia FBPA inh	Tb PYK inh	CHX counter	Shiga inhibitor	Sm TGR block	LmPK inhibitor
C/C(=N\NC(=O)COc1ccc(C(C)(C)C)cc1)c1cc2ccccc2o1	5%	0%	24*	38*	0%	6%
O=C(Nc1cccc(-c2cnc3ccccc3n2)c1)c1cccc(NC(=O)c2ccco2)c1	7%	0%	43*	46*	-18%	4%
O=C(Nc1ccccc1C(=O)Nc1ccc(F)cc1)c1ccco1	·	-2%	11	40	-3%	-3%
Cc1ccc(C(=O)O/N=C(\N)c2ccc(Br)cc2)cc1	1%	6%	33*	60*	-26%	-1%
Cc1ccc(N2CCN(C(=O)c3noc4c3COc3ccc(C)cc3-4)CC2)c(C)c1	·	5%	·	·	-12%	·
CC1CCc2c(sc3nnn(Cc4ccccc4Cl)c(=O)c23)C1 (stereo not given)	·	-10%	·	·	3%	·
CCOC(=O)c1sc(NC(=O)c2cccs2)cc1C	-3%	1%	32*	141*	-18%	?
CN1CCN(C(=O)c2ccccc2NS(=O)(=O)c2ccc(F)cc2)CC1	·	-10%	·	·	-16%	·
CSc1ccc(CCNC(=O)CCn2c(=O)c3cccn3c3cccnc32)cc1	·	5%	·	·	10%	·
CCOc1ccccc1N(C(=O)Nc1ccc(Cl)cc1)C1=NC(C)CS1 (stereo not given)	-5%	-1%	25*	82*	13%	2%
O=C(CN1CCN(Cc2ccccc2)C1=O)NCCCN1CCOCC1	2%	1%	5	-2	-14%	-1%
CCCCC(=O)NC(c1ccccc1Cl)c1ccc2cccnc2c1O (stereo not given)	?	0%	-2	7	0%	0%
Oc1oc(-c2ccccc2)nc1/C=N/c1nccs1	-9%	-19%	33*	+	-12%	-8%
O=C(c1ccncc1)N1CCC2(CCCN(c3ncccn3)C2)CC1	0%	-4%	·	·	·	·
COc1ccc(C2(c3ccc(OC)cc3)NC(=O)N(CC(=O)Nc3cc(C)ccc3OC)C2=O)cc1	·	-1%	33*	116*	-4%	4%
CCOc1ccc2c(c1)c(N=Nc1cccc(C(=O)O)c1)c(O)n2C	19%	-12%	58*	62*	4%	-1%
Cc1nn(Cc2ccccc2Cl)c(C)c1NC(=O)c1noc2c1CCCCC2	4%	-2%	21*	4	-16%	-4%
CC(=O)c1ccc(NC(=O)CSc2nnc(-c3ccco3)o2)cc1	·	-1%	17*	37	-10%	-1%
Cc1cc(C)cc(N2C(=O)CS(=O)(=O)C23C(=O)N(C)c2ccccc23)c1 (stereo not given)	·	-13%	·	·	?	·
CN(C)c1ccc(C(=S)N2CCN(c3ccc([N+](=O)[O-])cc3)CC2)cc1	7.9µM*	?	7	4	8%	-7%
COCCCN1C(=O)C(CC(=O)NCCCN(C)C)CC(C(=O)N2CCOCC2)=C1C (stereo not given)	·	0%	·	·	·	·
CN(CC(=O)NCc1cccnc1)S(=O)(=O)c1ccccc1	4%	-5%	0	-15	4%	7%
COC(=O)c1sc(Nc2ccccc2)nc1C	0%	-7%	35*	104*	0%	-2%
CCOc1ccc(-c2cc(C(=O)OC)[nH]n2)cc1	19%	-4%	43*	89*	9%	-6%
CC(=O)Nc1ccc(NC2=C(Cl)C(=O)c3ccccc3C2=O)cc1	?	-16%	18	39	0.89µM*	-11%
